WRN inhibitor: WRN helicase (human) inhibition. Q14191. WRN helicase unwinding, fluorescent forked duplex, kinetic. Potency, µM (series often up to 114 µM), inactives show top-dose activity change, negative = inhibition, most hits filed as inhibitors. 360,000 tested, 0.46% active; note: % is set by controls: 0 for no effect and ±100 for the full control effect; nearly all actives have a fitted effect of over 55% in size
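WRN at 20 nM final preincubated with compound 15 min at room temperature; reaction started with 100 nM fluorophore/quencher forked duplex oligonucleotide and 2 mM ATP final. Unwinding followed kinetically by red fluorescence (ex 525, em 598 nm).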
POLK inh: DNA polymerase kappa (human) inhibition; 400,000 tested, 0.53% active; purified Pol kappa, fluorescent DNA synthesis assay, 10 min; Q9UBT6; Potency, µM (titrated, usually from 107 µM), inactives show at the highest dose activity, negative = inhibition, actives largely listed as inhibitors; note: % is set by controls: 0 for no effect and ±100 for the full control effect
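10 nM Pol kappa was preincubated with compounds for 15 min at room temperature. Reaction started with 50 nM (final) substrate. Fluorescence read kinetically at 0 and 10 min.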
FEN1 inhibitor: blocks human flap endonuclease 1. Recombinant FEN1 flap cleavage, fluorescence, 15 min. Potency, µM (series often up to 114 µM), for the others: at the top dose activity change, negative = inhibition, usual class: inhibitors. 390,000 tested, 0.35% active; note: % is set by controls: 0 for no effect and ±100 for the full control effect; nearly all actives have a fitted effect of over 65% in size
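Reaction started by adding substrate (50 nM final) to 10 nM enzyme after 15 min room-temperature compound preincubation. Reads at 0 and 15 min, with data normalized and fitted to a four-parameter Hill equation.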
POLH inh: DNA polymerase eta (human) inhibition | Q9Y253 | recombinant Pol eta, fluorescent DNA replication assay | Potency, µM (top dose mostly 114 µM), for inactives: at the top dose activity change, negative = inhibition, hits mostly inhibitors | 390,000 tested, 1.2% active | AID 588591; note: % is set by controls: 0 for no effect and ±100 for the full control effect
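Pol eta at 10 nM preincubated with compounds 15 min at room temperature; reaction started with fluorescent substrate (50 nM final) and read kinetically at 0 and 10 min.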
POLI inh: inhibitors of human DNA polymerase iota | Q9UNA4 | Pol iota fluorescent replication assay, 10 min | Potency, µM (doses to about 115 µM), inactives show top-dose activity, negative = inhibition, usual class: inhibitors | 390,000 tested, 1% active | AID 588590
Target sequence (Q9UNA4 whole entry, looked up): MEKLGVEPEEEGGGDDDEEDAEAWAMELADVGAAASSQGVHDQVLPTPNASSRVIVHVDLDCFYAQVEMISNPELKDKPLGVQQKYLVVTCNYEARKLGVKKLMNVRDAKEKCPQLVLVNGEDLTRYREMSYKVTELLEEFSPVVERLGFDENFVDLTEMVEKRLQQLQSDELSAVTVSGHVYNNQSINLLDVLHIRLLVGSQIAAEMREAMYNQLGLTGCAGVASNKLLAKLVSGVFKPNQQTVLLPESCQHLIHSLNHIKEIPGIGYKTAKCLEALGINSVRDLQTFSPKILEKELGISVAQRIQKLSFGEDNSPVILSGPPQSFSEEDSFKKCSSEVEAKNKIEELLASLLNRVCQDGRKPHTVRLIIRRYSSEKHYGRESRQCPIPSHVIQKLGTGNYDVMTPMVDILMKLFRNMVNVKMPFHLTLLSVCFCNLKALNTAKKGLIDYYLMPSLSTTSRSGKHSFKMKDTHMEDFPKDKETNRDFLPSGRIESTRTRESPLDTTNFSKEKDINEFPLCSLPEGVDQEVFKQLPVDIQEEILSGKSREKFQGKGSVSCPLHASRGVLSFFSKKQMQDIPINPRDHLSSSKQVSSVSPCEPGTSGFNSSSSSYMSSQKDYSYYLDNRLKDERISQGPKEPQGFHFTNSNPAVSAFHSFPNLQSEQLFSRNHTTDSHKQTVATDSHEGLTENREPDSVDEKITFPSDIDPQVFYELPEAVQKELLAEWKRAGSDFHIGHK
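Pol iota at 10 nM preincubated 15 min with compounds at room temperature; reaction started with fluorescent substrate, 50 nM final. Fluorescence read kinetically at 0 and 10 min; buffer-only wells as negative control.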
Pol beta inh: blocks human DNA polymerase beta activity; Pol beta primer extension/strand displacement, fluorescence kinetic; Potency, µM (titrated, usually from 114 µM), without a hit: at the highest dose activity change, negative = inhibition, most hits filed as inhibitors; 340,000 tested, 1.3% active; AID 485314; note: % is set by controls: 0 for no effect and ±100 for the full control effect
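10 nM enzyme + cpd, 15 min RT; start with substrate 50 nM final; read 0 min and after 10 min RT. Corrected, normalized data; 4-parameter Hill curve fit.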
* hit, by the source's call; [ ] = dose if it differs, or a comment. A selection: hits, their analogues and other compounds. The true share with any hit is near 2.4%. Calls come from the whole dose curve; as a rule, active = well fitted curve in the direction sought with a large enough effect; inconclusive = small, poorly fitted or top-dose-only effect, or another doubt; inactive = no such curve, though single readings can be large; an effect the other way counts as inactive or inconclusive. Potency is the fitted concentration of half-maximal effect.

Screening Cn1c(=O)n(C/C=C/c2ccccc2)c(=O)c2c1nc1n2CCN1c1ccc(F)cc1 returned POLK inh -3.6%, FEN1 inhibitor 5.4%, POLH inh -22.5%, POLI inh 16.4% and Pol beta inh -24.3%.
Screening CCOC(=O)c1c(NC(=O)c2cc(-c3ccccc3OC)on2)sc(C)c1C returned POLK inh -23.5%, FEN1 inhibitor -10.8%, POLH inh -5.4%, POLI inh 8.2% and Pol beta inh 1.5%.
C=CC1=C(C)C2=Cc3c(C=C)c(C)c4[n]3[Sn+2][n]3c(c(C)c(CCC(=O)O)c3=CC3=NC(=C4)C(C)=C3CCC(=O)O)=CC1=N2 was read as POLK inh 12.6µM*.
O=C1CC(c2ccccc2)N1c1ccccc1 (stereo unspecified) was read as WRN inhibitor -6.1%, POLK inh -9.3%, FEN1 inhibitor -4.0%, POLH inh -2.4%, POLI inh -0.1% and Pol beta inh 11.9%.
`N#Cc1ccsc1NC(=O)COC(=O)c1ccc(Br)o1` gave WRN inhibitor -24.3%, POLK inh -41.8%, FEN1 inhibitor inconclusive, POLH inh inconclusive and POLI inh 25.1µM*.
For CC1CC2=C(NC(=S)NC2c2ccc(F)cc2)/C(=C/c2ccc(F)cc2)C1 (stereo unspecified) the results were WRN inhibitor -5.1%[11.6 µM], POLK inh -8.2%, FEN1 inhibitor -14.1%, POLH inh -16.9%, POLI inh 79.4µM* and Pol beta inh 30.0%.
Screening C/C=C/C=C/C(=O)N1CC2(CC(c3cccc(NC(=O)/C=C/C)c3)=NO2)C[C@@H]1C(N)=O (stereo partly specified) returned WRN inhibitor -16.8%[11.6 µM], POLK inh inconclusive, FEN1 inhibitor -14.9%, POLH inh inconclusive, POLI inh 39.8µM* and Pol beta inh -1.3%.
`Cc1ccc(NC(=O)CSc2nc(-c3ccc(C(C)(C)C)cc3)nc3cc(=O)[nH]n23)cc1C` gave POLK inh -10.0%, FEN1 inhibitor 17.7%, POLH inh -8.2%, POLI inh 4.2% and Pol beta inh inconclusive.
`CC(NS(=O)(=O)c1ccccc1)C(=O)NCc1ccco1` (stereo unspecified) gave WRN inhibitor -10.3%[11.6 µM], POLK inh inconclusive, FEN1 inhibitor 9.3%, POLH inh inconclusive, POLI inh 39.8µM* and Pol beta inh inconclusive.
For C=CCn1c(=O)[nH]c2cc(C(=O)N3CCN(c4cc(C)ccc4C)CC3)ccc2c1=O the results were WRN inhibitor 6.2%, POLK inh -4.7%, FEN1 inhibitor -5.5%, POLH inh 5.0%, POLI inh 5.7% and Pol beta inh 7.3%.
Screening O=C(NC1CCCCC1)c1c2c(nc3ccccc13)CCC2 returned WRN inhibitor 0.1%[11.6 µM], POLK inh -19.5%, FEN1 inhibitor -8.8%, POLH inh inconclusive, POLI inh 79.4µM* and Pol beta inh 20µM*.
COc1cccc(NC(=O)Cn2nc(Cc3cccnc3)c3ccccc3c2=O)c1 was read as WRN inhibitor 5.2%, POLK inh -9.1%, FEN1 inhibitor -0.7%, POLH inh -15.2%, POLI inh 15.3% and Pol beta inh 7.1%.
For C/C=C(/C)C(=O)Nc1cccc(C2=NOC3(C2)C[C@@H](C(N)=O)N(C(=O)CC(c2ccccc2)c2ccccc2)C3)c1 (stereo partly specified) the results were WRN inhibitor -0.7%, POLK inh -6.9%, FEN1 inhibitor 2.2%, POLH inh -29.6%, POLI inh inconclusive and Pol beta inh 2.8%.
CN(C)c1ccc(C=c2c3ccccc3n3c2cc(-c2ccc(Cl)cc2)[n+]3C)cc1 was read as WRN inhibitor 28.2µM*, POLK inh -10.8%, FEN1 inhibitor 22.4µM*, POLH inh inconclusive and POLI inh inconclusive.
`CCn1c2ccccc2c2cc(NC(=O)c3coc(=O)c(Br)c3)ccc21` gave Pol beta inh 2.0%.
Screening O=C(N/N=C/c1ccc([N+](=O)[O-])o1)c1sc2ccccc2c1Cl returned WRN inhibitor -20.1%, POLK inh 50.1µM*, FEN1 inhibitor 39.8µM*, POLH inh inconclusive, POLI inh 20µM* and Pol beta inh inconclusive.
`O=C(/C=C/c1ccccc1Cl)c1ccccc(=O)c1O` gave WRN inhibitor -5.0%[11.6 µM], POLK inh -21.8%, FEN1 inhibitor -1.1%, POLH inh inconclusive, POLI inh 28.2µM* and Pol beta inh 44.7µM*.
`CCOc1ccccc1C(O)C1=CC(=O)c2ccccc2C1=O` (stereo unspecified) gave WRN inhibitor inconclusive, POLK inh inconclusive, FEN1 inhibitor -10.7%, POLH inh 3.16µM* and POLI inh 6.31µM*.
Screening C/C=C/C=C\C(=O)Nc1cccc(C2=NOC3(C2)C[C@H](C(N)=O)N(C(=O)CC#N)C3)c1 (stereo partly specified) returned WRN inhibitor 44.7µM*, POLK inh 79.4µM*, FEN1 inhibitor inconclusive, POLH inh 44.7µM*, POLI inh 14.1µM* and Pol beta inh 50.1µM*.
For COCCN1C(=S)N[C@@H](c2ccccc2)C(C(=O)OC)=C1C the results were Pol beta inh 30.4%.
O=C(NCCCN1CCN(c2ccccc2)CC1)c1nnc(Cc2ccc(F)cc2)o1 was read as POLK inh -0.6%, FEN1 inhibitor 4.6%, POLH inh -16.7%, POLI inh 18.6% and Pol beta inh -20.2%.
For COc1cccc(-c2nnc(NC(=O)Cc3cccs3)s2)c1 the results were WRN inhibitor -22.1%, POLK inh -27.2%, FEN1 inhibitor 5.7%, POLH inh inconclusive, POLI inh -1.1% and Pol beta inh 20µM*.
`C=C1C=C(C)n2ncc(C(=O)Nc3cccc4cnccc34)c2N1` gave POLK inh inconclusive, FEN1 inhibitor inconclusive and POLI inh 79.4µM*.
Screening CC(C)c1ccc(S(=O)(=O)c2nnn3c2nc(N2CCOCC2)c2sccc23)cc1 returned POLK inh -1.6%, FEN1 inhibitor 30.3%, POLH inh -9.6%, POLI inh 14.7% and Pol beta inh 14.9%.
COc1ccc(NC(=O)CSc2nc(-c3ccc(OC)cc3)cc(=O)[nH]2)cc1 was read as POLK inh 7.9%, FEN1 inhibitor 6.8%, POLH inh -20.5%, POLI inh 11.1% and Pol beta inh 8.3%.
Cc1c(Br)cc(C(=O)NCc2ccco2)c(C)c1C was read as WRN inhibitor -10.5%[57.1 µM], POLK inh -27.1%, FEN1 inhibitor 12.1%, POLH inh inconclusive, POLI inh inconclusive and Pol beta inh 22.4µM*.
`CCCOc1ccc(C2C(C(=O)c3ccc(C)o3)=C(O)C(=O)N2Cc2ccco2)cc1` (stereo unspecified) gave WRN inhibitor -5.9%, POLK inh -12.4%, FEN1 inhibitor -10.9%, POLH inh -23.8%, POLI inh inconclusive and Pol beta inh 39.8µM*.

Source: PubChem (National Center for Advancing Translational Sciences (NCATS))
